Assay results from PubChem BioAssay.
Calls of active or inactive are those of the source. The rule behind the calls is not given here.

What follows are compounds tested against Pantothenate synthetase (Mycobacterium tuberculosis (strain ATCC 25618 / H37Rv)) (UniProt P9WIL5) (assay: Coupled enzyme confirmation of inhibitors against recombinant Mtb PanC (AID 375;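 note: 0% = full reaction with vehicle and 100% = no enzyme background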)). Conditions: coupled enzyme assay; at 10 µM, stronger effect = higher value.
Chain of Pantothenate synthetase (Mycobacterium tuberculosis (strain ATCC 25618 / H37Rv)) (P9WIL5 whole entry, looked up): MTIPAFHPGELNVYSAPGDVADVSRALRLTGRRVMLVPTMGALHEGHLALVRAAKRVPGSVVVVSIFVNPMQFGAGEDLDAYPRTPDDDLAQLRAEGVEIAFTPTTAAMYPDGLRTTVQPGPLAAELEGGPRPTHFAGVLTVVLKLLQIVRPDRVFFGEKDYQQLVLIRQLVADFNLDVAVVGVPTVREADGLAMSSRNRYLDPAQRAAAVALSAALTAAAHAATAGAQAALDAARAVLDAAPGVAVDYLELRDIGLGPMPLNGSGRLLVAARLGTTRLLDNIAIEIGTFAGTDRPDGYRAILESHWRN

| SMILES | inhibition |
| --- | --- |
| CC(C)n1nc(C(=O)Nc2nc3ccc(S(C)(=O)=O)cc3s2)c2ccccc2c1=O | 0% (inactive) |
| Cn1c(Cc2ccccc2)nnc1SCC(=O)NC1CCCCC1 | 0% (inactive) |
| Cc1ccc(/C=c2\sc3nc(-c4ccccc4Br)nn3c2=O)o1 | 0% (inactive) |
| COc1cc(S(=O)(=O)N2CCOCC2)ccc1NC(=O)COC(=O)C12CC3CC(CC(C3)C1)C2 | 1% (inactive) |
| Cc1cc(-c2ccccc2)nc(SCc2ccc(C(=O)O)o2)n1 | 0% (inactive) |
| Cn1cccc1Cc1nnc(SCC(=O)Nc2ccccc2F)n1CCc1ccccc1 | 0% (inactive) |
| COc1cccc(/C=N/n2c(-c3ccco3)nc3ccccc3c2=O)c1 | 1% (inactive) |
| O=C(NCCN1C(=O)C2C3C=CC(C3)C2C1=O)N1CCOCC1 (stereo not given) | 0% (inactive) |
| NS(=O)(=O)c1ccc(CCNC(=O)c2cccnc2)cc1 | 1% (inactive) |
| Cc1cc(C)cc(NC(=O)c2nnn(Cc3cc(C)ccc3C)c2N)c1 | 0% (inactive) |
| O=c1[nH]c(CN2CCN(Cc3ccccc3)CC2)nc2sc3c(c12)CCC3 | 0% (inactive) |
| O=C1CCCC(O)=C1C=Nc1ccc2c(c1)oc1ccccc12 | 3% (inactive) |
| COc1cccc(NC(=O)COC(=O)c2cccnc2)c1 | 0% (inactive) |
| O=C1C(Cl)=C(NCC2CCCO2)C(=O)N1CCc1ccccc1 (stereo not given) | 0% (inactive) |
| O=C(OCC(=O)N1CCCC1)c1cncc(Br)c1 | 1% (inactive) |
| CC(C)Cn1cc(C(=O)NCC2CCCO2)c2c3ccccc3n(C)c2c1=O (stereo not given) | 4% (inactive) |
| COc1ccc(CCN2CCC(Nc3nc4ccccc4n3Cc3ccc(F)cc3)CC2)cc1 | 2% (inactive) |
| CC(C)Cn1c(N)c(C(=O)NCc2cccs2)c2nc3ccccc3nc21 | 1% (inactive) |
| O=C(c1ccc(CNS(=O)(=O)c2cccc(C(F)(F)F)c2)cc1)N1CCOCC1 | 0% (inactive) |
| CCOc1ccc(N(C(C)C(=O)NC2CCCCCC2)S(C)(=O)=O)cc1 (stereo not given) | 1% (inactive) |

| SMILES | inhibition |
| --- | --- |
| c1ccc2c(c1)CCCC2C1=NCCN1 (stereo not given) | 0% (inactive) |
| CCOC(=O)c1c(C)[nH]c(C)c1C(=O)COc1ccc(NC(=O)c2ccco2)cc1 | 1% (inactive) |
| O=C(N1CCCCCC1)N1CCN(C(=O)N2CCOCC2)CC1 | 0% (inactive) |
| CCOc1ccccc1NC(=O)CCN1CCN(S(=O)(=O)c2ccc(Br)cc2)CC1 | 0% (inactive) |
| CC(C)C1N=C2c3ccccc3N=C(SCc3cc(=O)n4ccccc4n3)N2C1=O (stereo not given) | 6% (inactive) |
| CCc1ccccc1NC(=O)C(C#N)Cc1cccnc1 (stereo not given) | 0% (inactive) |
| COC(=O)Cn1cnc2c(nnn2-c2ccc(C)cc2)c1=O | 0% (inactive) |
| CCc1c(C)nc(N)n2c(SCC(=O)N3CCCc4ccccc43)nnc12 | 2% (inactive) |
| COc1ccc(-c2nc(SC)n(S(=O)(=O)c3ccccc3)n2)cc1 | 0% (inactive) |
| CCOC(=O)CSc1nnc(CCc2nc3ccccc3[nH]2)n1C | 10% (inactive) |
| Cc1ccc2c(c1)nnn2C1CCN(C(=O)NC23CC4CC(CC(C4)C2)C3)CC1 | 0% (inactive) |
| Cc1ccc(S(=O)(=O)Cn2nnnc2CN(Cc2ccco2)CC2CCCO2)cc1 (stereo not given) | 3% (inactive) |
| Cc1ccc(Cn2nnc(C(=O)Nc3cccc(C)c3C)c2N)cc1 | 5% (inactive) |
| CCC1(c2ccccc2)C(=O)NCNC1=O | 7% (inactive) |
| CCN(C(=O)c1cccs1)c1nnc(-c2ccncc2)s1 | 0% (inactive) |
| Cn1cnc2c1c(=O)n(Cc1cccc(Br)c1)c(=O)n2C | 1% (inactive) |
| c1ccc(CN2CCN(c3ncnc4c3[nH]c3ccccc34)CC2)cc1 | 5% (inactive) |
| Cc1ccc(-c2nn(C)c(=O)c3ccccc23)cc1S(=O)(=O)NCCN1CCOCC1 | 2% (inactive) |
| CCOc1ccc2c(c1)n(CO)c(=S)n2CO | 0% (inactive) |
| O=C(NCCC1=CCCCC1)C1CCN(C(=O)Nc2ccccc2)CC1 | 0% (inactive) |
